Data taken from PubChem BioAssay AID1159580 (chemical genetic matrix, 2015).
The whole screen tested about 5,500 compounds, of which about 2,000 (36%) were called active. About 18% were inconclusive and are not listed. Cut-off read from the data, not from the text of the source: active = normalized growth mostly below about 0.91 (no sharp cut-off); inconclusive = no clear call, values can overlap the other calls; inactive = mostly above about 0.92. The list shows a part of the results.

Assay: chemical genetic growth profiling, strain panel (AID 1159580);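 note: tested at 20 µM; growth read once vehicle control cultures reached saturation at 30 °C; 1 = growth at the plate median or of vehicle wells; lower values mean less growth of the strain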
Settings: growth OD

Measured: normalized growth

CC(=O)OCC(=O)[C@@]1(O)[C@H](OC(C)=O)CC2C3CCC4=CC(=O)C=C[C@]4(C)[C@@]3(F)[C@@H](O)C[C@@]21C (some centres not stated)
inactive: S. cerevisiae deletion strains, locus YJR066W, strain TOR1, hits give low values 0.935 | S. cerevisiae deletion strains, locus YKL009W, strain mrt4, hits give low values 0.993 | S. cerevisiae deletion strains, locus YKL068W, hits give low values 0.994 | S. cerevisiae deletion strains, locus YKL085W, strain MDH1 (second series), hits give low values 1 | S. cerevisiae deletion strains, locus YKL085W, strain MDH1, hits give low values 1 | S. cerevisiae deletion strains, locus YKL160W, strain elf1, hits give low values 1.02 | S. cerevisiae deletion strains, locus YKL190W, strain CNB1, hits give low values 0.996 | S. cerevisiae deletion strains, locus YKR001C, strain vps1, hits give low values 0.999 | S. cerevisiae deletion strains, locus YKR026C, strain gcn3, hits give low values 0.993 | S. cerevisiae deletion strains, locus YKR091W, strain srl3, hits give low values 0.986 | S. cerevisiae deletion strains, locus YLL001W, strain dnm1, hits give low values 1.03 | S. cerevisiae deletion strains, locus YLL026W, hits give low values 1 | S. cerevisiae deletion strains, locus YLL041C, strain sdh2, hits give low values 0.985 | S. cerevisiae deletion strains, locus YLR027C, strain aat2, hits give low values 1.01 | S. cerevisiae deletion strains, locus YLR039C, strain RIC1, hits give low values 0.995 | S. cerevisiae deletion strains, locus YLR058C, strain SHM2, hits give low values 0.98 | S. cerevisiae deletion strains, locus YLR102C, strain apc9, hits give low values 0.999 | S. cerevisiae deletion strains, locus YLR113W, strain HOG1, hits give low values 0.98 | S. cerevisiae deletion strains, locus YLR221C, strain rsa3, hits give low values 0.956 | S. cerevisiae deletion strains, locus YLR258W, strain gsy2, hits give low values 0.982 | S. cerevisiae deletion strains, locus YLR262C, strain YPT6 (second series), hits give low values 1.01 | S. cerevisiae deletion strains, locus YLR262C, strain YPT6, hits give low values 0.974 | S. cerevisiae deletion strains, locus YLR268W, strain sec22, hits give low values 1.06 | S. cerevisiae deletion strains, locus YLR320W, strain mms22, hits give low values 0.97 | S. cerevisiae deletion strains, locus YLR330W, strain CHS5, hits give low values 0.993 | S. cerevisiae deletion strains, locus YLR342W, strain FKS1 (second series), hits give low values 1.01 | S. cerevisiae deletion strains, locus YLR342W, strain FKS1, hits give low values 1.02 | S. cerevisiae deletion strains, locus YLR357W, strain rsc2, hits give low values 0.974 | S. cerevisiae deletion strains, locus YLR370C, strain arc18, hits give low values 0.99 | S. cerevisiae deletion strains, locus YLR371W, strain rom2, hits give low values 0.983 | S. cerevisiae deletion strains, locus YLR384C, strain iki3, hits give low values 0.996 | S. cerevisiae deletion strains, locus YLR418C, strain cdc73, hits give low values 1 | S. cerevisiae deletion strains, locus YML016C, strain PPZ1, hits give low values 0.996 | S. cerevisiae deletion strains, locus YML032C, strain rad52, hits give low values 1.01 | S. cerevisiae deletion strains, locus YML120C, strain ndi1, hits give low values 1 | S. cerevisiae deletion strains, locus YML124C, strain tub3, hits give low values 0.991 | S. cerevisiae deletion strains, locus YMR058W, strain fet3, hits give low values 0.991 | S. cerevisiae deletion strains, locus YMR078C, strain ctf18, hits give low values 0.987 | S. cerevisiae deletion strains, locus YMR125W, strain sto1, hits give low values 0.983 | S. cerevisiae deletion strains, locus YMR129W, hits give low values 0.967 | S. cerevisiae deletion strains, locus YMR205C, strain PFK2, hits give low values 1.02 | S. cerevisiae deletion strains, locus YMR223W, strain ubp8, hits give low values 0.98 | S. cerevisiae deletion strains, locus YMR231W, strain pep5, hits give low values 1 | S. cerevisiae deletion strains, locus YMR263W, strain SAP30, hits give low values 0.991 | S. cerevisiae deletion strains, locus YMR307W, strain GAS1, hits give low values 1 | S. cerevisiae deletion strains, locus YNL067W, strain RPL9B, hits give low values 0.998 | S. cerevisiae deletion strains, locus YNL071W, strain lat1, hits give low values 0.974 | S. cerevisiae deletion strains, locus YNL183C, strain NPR1, hits give low values 0.949 | S. cerevisiae deletion strains, locus YNL209W, strain ssb2, hits give low values 0.986 | S. cerevisiae deletion strains, locus YNL233W, strain BNI4, hits give low values 0.986 | S. cerevisiae deletion strains, locus YNL248C, strain rpa49, hits give low values 0.937 | S. cerevisiae deletion strains, locus YNL250W, strain rad50, hits give low values 0.985 | S. cerevisiae deletion strains, locus YNL271C, strain bni1, hits give low values 0.997 | S. cerevisiae deletion strains, locus YNL298W, strain CLA4, hits give low values 1 | S. cerevisiae deletion strains, locus YNL307C, strain MCK1, hits give low values 0.998 | S. cerevisiae deletion strains, locus YNL322C, strain KRE1 (second series), hits give low values 0.998 | S. cerevisiae deletion strains, locus YNR049C, strain mso1, hits give low values 0.979 | S. cerevisiae deletion strains, locus YNR052C, strain pop2, hits give low values 1 | S. cerevisiae deletion strains, locus YOL006C, strain TOP1, hits give low values 0.959 | S. cerevisiae deletion strains, locus YOL012C, strain htz1 1.14 | S. cerevisiae deletion strains, locus YOL147C, strain pex11, hits give low values 0.994 | S. cerevisiae deletion strains, locus YOR001W, strain rrp6, hits give low values 1 | S. cerevisiae deletion strains, locus YOR061W, strain CKA2, hits give low values 0.963 | S. cerevisiae deletion strains, locus YOR069W, strain VPS5, hits give low values 0.993 | S. cerevisiae deletion strains, locus YOR070C, strain gyp1, hits give low values 0.989 | S. cerevisiae deletion strains, locus YOR080W, strain dia2, hits give low values 0.997 | S. cerevisiae deletion strains, locus YOR083W, strain WHI5, hits give low values 1.01 | S. cerevisiae deletion strains, locus YOR106W, strain vam3, hits give low values 1.02 | S. cerevisiae deletion strains, locus YOR136W, strain idh2, hits give low values 0.981 | S. cerevisiae deletion strains, locus YOR144C, strain elg1, hits give low values 0.998 | S. cerevisiae deletion strains, locus YOR184W, strain ser1, hits give low values 0.986 | S. cerevisiae deletion strains, locus YOR231W, strain MKK1, hits give low values 0.982 | S. cerevisiae deletion strains, locus YOR265W, strain rbl2, hits give low values 0.982 | S. cerevisiae deletion strains, locus YOR270C, strain vph1, hits give low values 0.973 | S. cerevisiae deletion strains, locus YOR290C, strain snf2, hits give low values 0.952 | S. cerevisiae deletion strains, locus YOR316C, strain cot1, hits give low values 0.993 | S. cerevisiae deletion strains, locus YPL051W, strain arl3, hits give low values 1.01 | S. cerevisiae deletion strains, locus YPL078C, strain atp4, hits give low values 1.02 | S. cerevisiae deletion strains, locus YPL106C, strain sse1, hits give low values 0.982 | S. cerevisiae deletion strains, locus YPL240C, strain hsp82, hits give low values 1 | S. cerevisiae deletion strains, locus YPL256C, strain CLN2, hits give low values 0.969 | S. cerevisiae deletion strains, locus YPR119W, strain clb2, hits give low values 0.998 | S. cerevisiae deletion strains, locus YPR141C, strain kar3, hits give low values 0.982 | S. cerevisiae deletion strains, locus YPR163C, strain tif3, hits give low values 0.985 | S. cerevisiae deletion strains, locus YPR167C, strain met16, hits give low values 0.992 | S. cerevisiae deletion strains, strain wtn01, hits give low values 1 | S. cerevisiae strains, strain wild type, hits give low values 0.983
